Drawing on PubChem BioAssay AID1259343 (VanderVen Lab, College of Veterinary Medicine, Cornell …, 2017), this text covers inhibition for 104 molecules.

Among all 6,200 compounds or so, about 2,900 (47%) were called active. So high a share suggests a set chosen from earlier hits. The list shows a part of the results. Values without a mark were called inactive. Rule as the data show it: active = inhibition above about 50%; inactive = the rest.

In general, inhibition refers to the drop in the measured response relative to a control, in per cent.

A short description of this test: Mycobacterium tuberculosis growth inhibition, primary screen (AID 1259343). To be noted: inhibition: at 10 µM, stronger effect = higher value; outcome: 10 uM.
For `CN[C@H](CC(C)C)C(=O)N[C@H]1C(=O)N[C@@H](CC(N)=O)C(=O)N[C@H]2C(=O)N[C@H]3C(=O)N[C@H](C(=O)N[C@H](C(=O)O)c4cc(O)cc(O)c4-c4cc3ccc4O)[C@H](O)c3ccc(c(Cl)c3)Oc3cc2cc(c3O[C@@H]2O[C@H](CO)[C@@H](O)[C@H](O)[C@H]2O[C@H]2C[C@](C)(N)[C@H](O)[C@H](C)O2)Oc2ccc(cc2Cl)[C@H]1O`, the inhibition was 49.3%.
As to `COc1cc(/C=C/C(=O)Nc2cc(C)nn2-c2nc3c(c(=O)[nH]2)CCC3)cc(OC)c1OC`, the inhibition is 2.27%.
In the case of `CCCc1nnc(SCc2ccc(OCCC(C)C)cc2)n1N`, the inhibition was 37.1%.
Then `CC(OC(=O)c1cc(Cl)c(O)c(Cl)c1)c1ccc(F)cc1` (centres undefined), with 45.8%; and `Cc1nc(C(F)(F)F)ccc1C(=O)NC1CC2CC1C1CCCC21` (centres undefined), with 32.9%; and `CCN(CC)C(=S)S`, with 92.6% (active).
Regarding `CC(C)(C)n1c(NC(=O)c2ccc(F)cc2Cl)nc2ccccc21`, the inhibition is -8.71%.
Then `CC(C)CN(CCC(=O)O)c1nc(-c2ccccc2Cl)nc2ccccc12`, with 37.1%; and `O=C1c2sc3nnc(-c4ccccc4)c(=O)n3c2C(=O)N1c1cccc(Cl)c1Cl`, with 90.4% (active); and `COc1ccc(-n2nnnc2SCCOc2ccc(Br)cc2)cc1`, with “inactive”.
For `CCCc1cc(N2CCCC2)n2nc3nc(C)cc(C)c3c2n1`, the inhibition is 22%.
Turning to `Cc1ccc(Cn2nnc3c(=S)nc[nH]c32)cc1`, the inhibition was 92.2% (active).
As for `O=c1[nH]c(=S)[nH]c(O)c1N=Nc1ccc(F)cc1`, the inhibition is 104% (active).
In the case of `O=C(NN=Cc1ccccc1O)c1cc(C23CC4CC(CC(C4)C2)C3)[nH]n1`, the inhibition is 28.4%.
Consider `Cc1cc2cc(C(=O)N3CCCC(C(=O)Nc4ccc(-c5ccco5)cc4)C3)ccc2o1` (centres undefined), for which the inhibition is -11.5%.
The value for `Cc1cccc(C)c1-n1nnnc1SC(C)C(=O)NC(=O)NC1CCCCC1` (centres undefined) was 81.5% (active); that for `N#Cc1c(Cl)nsc1NC1CCSc2c(F)cccc21` (centres undefined) was 11.2%.
On to `c1ccc(OCCCCn2nnc3ccccc32)cc1`, for which the inhibition is 21.5%.
The value for `CC(Sc1nnc(-c2ccc(Br)cc2)o1)C(N)=O` (centres undefined) was 86% (active); that for `COc1ccc(NC(=O)N2CCCC(C(=O)c3cccc(OC(C)C)c3)C2)cc1OC` (centres undefined) was 19%.
Then `S=C(NC1Cc2ccccc2C1)N1CCCC1`, with 14.2%; and `COC(=O)c1ccc(CN(Cc2ccc(OC)cc2)C2CC2)o1`, with 54.7% (active).
The value for `Cc1ccc(-c2csc3nc(C4CC4)[nH]c(=O)c23)c(C)c1` was 6.81%.
Turning to `N#Cc1nc(COc2ccc(Br)cc2)oc1NCCCn1ccnc1`, the inhibition is 62.4% (active).
As to `Cc1cc(=O)n2[nH]cc(-c3ccc(Cl)cc3)c2n1`, the inhibition was -30.9%.
Take `CCCCCCCCNC(=O)c1ccc(Br)o1`: the inhibition was 74.9% (active).
`O=C(Cn1nnc(-c2ccccc2Cl)n1)Nc1ccc(I)cc1`: the inhibition is 32.1%.
For `CCCn1nc(C)c(CNc2ccc(Br)cc2)c1C`, the inhibition is 20%.
Take `Clc1ccc(C(Cn2ccnc2)OCc2c(Cl)cccc2Cl)c(Cl)c1` (centres undefined): the inhibition was -47.1%.
Then `Cn1cnnc1SCC(=O)Nc1ccc2oc3ccccc3c2c1`, with 76.7% (active); and `CC(C)CN(CC(=O)Nc1nc(CC(=O)NCc2ccc(F)cc2)cs1)C(=O)c1ccc(Cl)cc1`, with -3.41%.
For the molecule `CC(C)(C)C1CCC(CN2CC(O)C(N3CCCC3)C2)CC1` (centres undefined), the inhibition was 41.1%.
In the case of `CCOc1cccc(OCCCOc2ccccc2C(C)=O)c1`, the inhibition is 92.5% (active).
Then `COc1ccccc1NC(=O)c1ccc2noc(-c3ccccc3)c2c1`, with 42.1%.
Then `CN1CCN(C2Cc3ccccc3Sc3ccc(Cl)cc32)CC1` (centres undefined), with 39.5%; and `Oc1ccccc1OCc1nc2ccccc2s1`, with 54.7% (active).
For `NC(=O)CC1CCN(Cc2noc(Cc3ccc(Br)cc3)n2)CC1`, the inhibition is 24.6%.
For the molecule `Fc1ccc(C2CCCN2Cc2nc(-c3ccc4c(c3)OCO4)no2)cc1` (centres undefined), the inhibition is 62.2% (active).
Take `O=C(NC1CCCC1)c1cc(-c2cccs2)on1`: the inhibition is 93.6% (active).
As to `Nc1nc2ccc(Oc3ccc4nc(N)sc4c3)cc2s1`, the inhibition was 21%.
Then `O=C(NCc1ccccn1)Nc1cc(F)c(N2CCCC2)c(F)c1`, with 38.7%; and `Cc1c(Br)c(C(F)(F)F)nn1CC(=O)Nc1ccc(Oc2cc([N+](=O)[O-])cc([N+](=O)[O-])c2)cc1`, with 61.4% (active); and `O=C(Nc1ccccc1OCCCc1ccccc1)C1CCOC1` (centres undefined), with 83% (active).
Then `CCCCn1c(C2CCCCC2)nc2oc3ccccc3c(=O)c2c1=O`, with -33.2%; and `Clc1ccccc1-c1nnc(-c2ccc3c(c2)OCO3)o1`, with 72.5% (active); and `Cc1cc(=O)[nH]c(-n2nc(C3CC3)cc2NC(=O)c2c(F)cccc2F)n1`, with 99.2% (active).
In the case of `CCc1c(C)nc(-n2nc(C)cc2NC(=O)c2ccccc2)[nH]c1=O`, the inhibition was -16.5%.
The value for `Cc1cc(NC(=O)C2c3ccccc3Oc3ccccc32)n(-c2nc3c(c(=O)[nH]2)CCC3)n1` was -27.3%.
Take `Cc1ccc(-c2n[nH]c(=S)c3ccccc23)cc1`: the inhibition was 32.5%.
The value for `COc1ccccc1Cn1c(C(=O)N2CCN(C(=O)C(Cl)c3ccccc3)C(C)C2)cc2ccsc21` (centres undefined) was 35.9%; that for `O=c1[nH]c(NCCO)nc2c1C1(CCCC1)Cc1ccccc1-2` was 3.77%.
With `CN1CCc2c(sc(NC(=O)c3ccccc3)c2-c2nc3ccccc3s2)C1`, the inhibition was 29.3%.
Then `Cc1cnc(C)c(N2CCN(Cc3nc(-c4ccc5c(c4)OCO5)no3)CC2)n1`, with 92.2% (active); and `CCN1CCN(c2cc3c(cc2F)c(=O)c(C(=O)O)cn3C2CC2)CC1`, with 99.3% (active).
As to `O=C(CCl)Nc1nc(-c2c[nH]c3ccccc23)cs1`, the inhibition was -41.1%.
Regarding `Cc1cc(NC(=O)c2cccc(C(F)(F)F)c2)n(-c2nc(C)c(C)c(=O)[nH]2)n1`, the inhibition is 33.9%.
Turning to `O=C(COc1c(F)c(F)cc(F)c1F)c1ccc[nH]1`, the inhibition was 65.2% (active).
As to `Fc1ccc(NC(=S)NC2CCCCC2)c(F)c1F`, the inhibition was 18.1%.
For `CCN=c1scc(-c2ccc3c(c2)OCCO3)n1N=Cc1cc(C)ccc1C`, the inhibition is 87.5% (active).
Then `OC(C#Cc1ccccc1)c1ncc(-c2ccccc2)[nH]1` (centres undefined), with 20.7%; and `CN(Cc1cccc(F)c1)C(=O)c1ccc(NC(=O)C2CC2)s1`, with -11.3%.
Then `CCc1ccc(C(O)c2ncc(-c3cccc(C(F)(F)F)c3)[nH]2)cc1` (centres undefined), with 34%; and `Cn1ncc2c(N3CCN(CC(=O)Nc4ccc(Cl)cc4F)CC3)ncnc21`, with 88.8% (active); and `CC(=O)Nc1ccc(CC(=O)OCc2ccc(F)cc2)cc1`, with 37.7%.
The value for `FC(F)(F)c1ccc(-c2nc(CSc3nc4cc(Cl)ccc4o3)cs2)cc1` was 87.2% (active); that for `Oc1ccc(CC2COCC(Cc3ccc(O)cc3)C2)cc1` (centres undefined) was 62.4% (active); that for `CC(=NNc1ccc(C(F)(F)F)cn1)c1ccc2c(c1)Nc1ccccc1S2` was -55.5%.
Turning to `O=C(NC1CC1c1ccccc1)C1(c2ccccc2)CCC1` (centres undefined), the inhibition is 38.3%.
In the case of `COc1cccc(C(=O)N2CCC(c3nc(-c4ccc(C(F)(F)F)cc4)no3)CC2)c1`, the inhibition was 30.8%.
On to `CC(C)N1C(=O)C(=Cc2ccc(O)cc2)SC1=S`, for which the inhibition was 36.9%.
As to `COc1ccc(CN(C)C2CC(=O)N(c3c(C)cccc3C)C2=O)c(OC)c1` (centres undefined), the inhibition was 101% (active).
On to `Cc1nc(-n2nc(-c3cccs3)cc2NC(=O)CCC2CCCC2)[nH]c(=O)c1C`, for which the inhibition was 101% (active).
For the molecule `O=C1N=c2ccccc2=C1N=Nc1c(O)[nH]c2c(Cl)cc(Cl)cc12`, the inhibition was 80% (active).
On to `O=C1CCCCC1Sc1nnc(Nc2ccccc2)s1` (centres undefined), for which the inhibition was 6.48%.
As to `COc1ccc(NC(C)c2nc(-c3ccco3)no2)cc1` (centres undefined), the inhibition is 94.9% (active).
Regarding `O=C(Nc1ccc(Cl)c(Cl)c1)c1occc1COc1ccccc1`, the inhibition is 32.6%.
As for `Cc1nc(-n2nc(-c3cccs3)cc2NC(=O)c2ccccc2F)[nH]c(=O)c1C`, the inhibition was 83.2% (active).
In the case of `Cn1cc(C(=O)Nc2ccc(Oc3cccc(C#N)c3)cc2)ccc1=O`, the inhibition is 23.5%.
The value for `CC(C)CC(=O)NCC1CCN(c2ccc(Cl)cc2)C1` (centres undefined) was 68.8% (active).
The value for `CCc1cc(=O)[nH]c(-n2nc(C)cc2NC(=O)/C=C/c2ccc3c(c2)OCO3)n1` was 100% (active).
The value for `Fc1ccc(-c2nc3c(NCc4ccccc4)nccc3[nH]2)cc1F` was 35.1%; that for `CCc1nc(C)c(-c2nc(CCc3ccccc3)no2)s1` was 49.3%.
Regarding `O=C(c1cc(COc2ccc(-n3cncn3)cc2)on1)N1CCCCO1`, the inhibition entry is “inactive”.
On to `NC(=O)C1CCN(C(=O)CCc2ccsc2)CC1`, for which the inhibition was 90.9% (active).
The value for `Cc1cc2nn(-c3ccc(C(C)C)cc3)nc2cc1N` was 14.7%; that for `Cc1cc(NC(=O)C2(C)CCOCC2)nc(C(C)C)n1` was -0.19%.
Then `O=C(NCC(O)COc1ccc(C(F)(F)F)cc1)c1ccccc1Cl` (centres undefined), with 22.8%; and `CCC(C)[n+]1c(C)cc(C=C2Sc3ccccc3N2CC)cc1C` (centres undefined), with 84.5% (active).
The value for `O=C(CSC1CCCCC1)NC1CCCC1` was -47.7%; that for `CC(C)Cc1noc(CCCNC(=O)Nc2cccc(Cl)c2)n1` was 55.1% (active); that for `Cc1cc(Cl)ccc1NS(=O)(=O)c1ccc(F)c(F)c1F` was 23.8%.
As for `CNC(=S)Nc1ccc(Oc2ccc(NC(=S)NC)cc2)cc1`, the inhibition is 79.6% (active).
As for `C=CCNC(=S)NN=C1C=C(C)CC(C)(C)C1`, the inhibition was 103% (active).
The value for `COc1ccc(NCc2ccc(OC)c(Br)c2)cn1` was -17.8%; that for `CCOC(=O)c1c(C)c(C(=O)NCCC(C)C)c(C)n1Cc1ccccc1` was 56.4% (active).
For the molecule `CCCCC(CC)COCCCNC(=O)c1ccc(-c2ccc3c(c2)OCO3)s1` (centres undefined), the inhibition is 89.3% (active).
In the case of `CCC(C(=O)c1ccc2ncccc2c1)c1ccccc1` (centres undefined), the inhibition is 58.2% (active).
Then `Fc1ccc(-c2noc3nc(OCc4ncccn4)ccc23)cc1`, with 46%; and `Cc1cccc(C(=O)Nc2cc(C3CC3)nn2-c2nc(C)c(C)c(=O)[nH]2)c1`, with 99.3% (active).
Then `O=C(O)c1cc(-c2ccccc2F)nc2cc(-c3ccccc3)nn12`, with 71.8% (active); and `CC(C)(C)c1ccc(C(=O)N2CCC2(C)C(=O)Nc2cccc3c2CCCC3)cc1` (centres undefined), with 0.45%; and `CC(=NNc1ncc(Cl)cc1Cl)c1ccc(Cl)s1`, with 30.7%.
The value for `COc1ccc2c(c1)CCCN2Cc1ccc(C(N)=O)cc1` was 20.6%; that for `Cc1ccc(CCC2CCN(C(=O)Nc3cccnc3)CC2)cc1` was 90.4% (active).
